The values below come from PubChem BioAssay (Tox21).

Assay [1] in a line: Human pregnane X receptor (PXR) small molecule agonists, qHTS cell viability counter screen (AID 1346977). Also: nearly all actives have a fitted effect of over 50% in size. Also: potency is read from the fitted curve at half-maximal effect. The method, boiled down: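 After a 5hr pre-incubation, PXR-Luc HepG2 cells received compounds plus positive control in DMSO and were kept 24hr at 37C. Cell viability was quantified by fluorescence from CellTiter-Fluor added for the final hour.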
Assay [2] can be described thus: Caspase-3/7 induction in HepG2 cells by small molecules, qHTS assay (AID 1346978). Also: nearly all actives have a fitted effect of over 15% in size. Also: potency is read from the fitted curve at half-maximal effect. The procedure, abridged:
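Wild-type HepG2 cells (2,000/well) were settled 5 h at 37 C, 5% CO2, then exposed to compounds in DMSO for 17 h. Caspase-3/7 activity was read by luminescence 30 min after adding Caspase-Glo 3/7 reagent at room temperature.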

The nature of assay [3]: Caspase-3/7 induction in CHO-K1 cells by small molecules, qHTS cell viability counter screen (AID 1346979). Also: nearly all actives have a fitted effect of over 35% in size. Also: potency is read from the fitted curve at half-maximal effect. The method, boiled down: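 Multiplexed with Caspase-Glo 3/7 in CHO-K1 cells, this counter screen added CellTiter-Fluor after 16hr of compound exposure and recorded fluorescence 1hr later.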
Assay [4] can be described thus: Caspase-3/7 induction in CHO-K1 cells by small molecules, qHTS assay (AID 1346980). Also: nearly all actives have a fitted effect of over 15% in size. Also: potency is read from the fitted curve at half-maximal effect. The method, boiled down: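 Wild-type cells were seeded at 1,500 per well and settled 5 hr at 37 C, 5% CO2, then exposed to DMSO-dissolved compounds for 17 hr. Caspase-Glo 3/7 reagent was added, and luminescence was read after 30min at room temperature.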
On the technique in general: qHTS replaces the single test concentration by a dilution series.

A short description of assay [5]: Caspase-3/7 induction in HepG2 cells by small molecules, qHTS cell viability counter screen (AID 1346981). Also: nearly all actives have a fitted effect of over 30% in size. Also: potency is read from the fitted curve at half-maximal effect. The procedure, abridged:
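Wild-type HepG2 cells, 2,000/well, settled 5 hr at 37 C, 5% CO2 before compound addition. Viability read by CellTiter-Fluor fluorescence, reagent added after 16 hr compound exposure, then 1 hr at 37C, in the same wells as the caspase read.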

The target in assay [6] is Nuclear receptor subfamily 1 group I member 2 (Rattus norvegicus) (UniProt Q9R1A7). The assay can be described thus: Rat pregnane X receptor (rPXR) activation by small molecules, qHTS assay (AID 1346983). Also: nearly all actives have a fitted effect of over 20% in size. Also: potency is read from the fitted curve at half-maximal effect. To be noted: rPXR luciferase reporter cells, One-Glo luminescence, 24 h; max activation: stronger effect = higher value. The procedure, abridged:
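Cell-based rPXR luciferase reporter assay, 2,000 cells per well, rested 5hr at 37 C before compound addition in DMSO, then 24 hr at 37 C. One-Glo reagent was added and luminescence read after 30 min at room temperature.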

Assay [7] has as its target Nuclear receptor subfamily 1 group I member 2 (Homo sapiens) (UniProt O75469). Kind of assay: CYP3A4 induction through human pregnane X receptor (PXR) by small molecules, qHTS assay (AID 1346984). Also: nearly all actives have a fitted effect of over 40% in size. The method, boiled down:
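DPX-2 HepG2 cells carrying a PXR response element and CYP3A4-promoter luciferase construct, treated with compounds 24 hr at 37C. Then P450-Glo CYP3A4 Luciferin-IPA substrate (3uM final) for 3 hr at 37C, One-Glo added, luminescence read.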

For assay [8], the target named is Cytochrome P450 2D6 (Homo sapiens) (UniProt P10635). The assay can be described thus: Cytochrome P450 Family 2 Subfamily D Member 6 (CYP2D6) small molecule antagonists: luciferase reporter qHTS assay (AID 1671196). Also: nearly all actives have a fitted effect of over 50% in size. Also: potency is read from the fitted curve at half-maximal effect. The procedure, abridged: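 Cell-free P450-Glo system: CYP2D6 with proluciferin substrate was pre-incubated with compound for 10 min, then reacted with NADPH regeneration for 1 h at room temperature. Luciferin product was detected after 20 min, and data were reported as relative luminescence units.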
In general terms: In a reporter assay the amount or activity of a reporter protein is the signal.

Assay [9] has as its target Nuclear receptor subfamily 1 group I member 2 (Homo sapiens) (UniProt O75469). The assay can be described thus: Human pregnane X receptor (PXR) small molecule agonists, qHTS assay (AID 1346982). Also: nearly all actives have a fitted effect of over 35% in size. Also: potency is read from the fitted curve at half-maximal effect. The method, boiled down:
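PXR-Luc HepG2 reporter cells (CYP3A4-driven luciferase) in 5% charcoal-stripped FBS medium, plated 5 h before compound addition, then treated 24 h at 37C. Luciferase read by ONE-Glo luminescence after 30 min at room temperature.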

Where “and” joins values, the source holds several entries; their conditions need not be identical. Equal values may be shown once. Results filed as inconclusive are left out. More than one record can exist for a structure, and the calls need not agree. Calls of active or inactive are those of the source. Calls follow the shape of the dose curve; as a rule, active = well fitted curve in the direction sought with a large enough effect in the repeat runs; inconclusive = weak or mixed curves; inactive = no such curve, though single readings can be large; an effect the other way counts as inactive or inconclusive.
% is scaled to controls: 0 for no effect and ±100 for the full control effect.

Chain of Nuclear receptor subfamily 1 group I member 2 (Rattus norvegicus) (Q9R1A7 whole entry, looked up): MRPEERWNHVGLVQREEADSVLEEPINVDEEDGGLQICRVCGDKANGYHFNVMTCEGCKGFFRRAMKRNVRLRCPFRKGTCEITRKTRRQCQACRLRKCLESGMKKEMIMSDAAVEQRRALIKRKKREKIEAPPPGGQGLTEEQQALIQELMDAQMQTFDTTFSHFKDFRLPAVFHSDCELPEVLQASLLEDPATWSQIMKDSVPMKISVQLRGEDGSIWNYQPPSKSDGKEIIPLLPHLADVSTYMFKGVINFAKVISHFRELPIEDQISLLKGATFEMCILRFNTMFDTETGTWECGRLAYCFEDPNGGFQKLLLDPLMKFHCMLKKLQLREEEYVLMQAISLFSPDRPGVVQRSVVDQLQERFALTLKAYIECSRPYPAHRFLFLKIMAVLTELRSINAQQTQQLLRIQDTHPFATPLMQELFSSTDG
Chain of Cytochrome P450 2D6 (Homo sapiens) (P10635 whole entry, looked up): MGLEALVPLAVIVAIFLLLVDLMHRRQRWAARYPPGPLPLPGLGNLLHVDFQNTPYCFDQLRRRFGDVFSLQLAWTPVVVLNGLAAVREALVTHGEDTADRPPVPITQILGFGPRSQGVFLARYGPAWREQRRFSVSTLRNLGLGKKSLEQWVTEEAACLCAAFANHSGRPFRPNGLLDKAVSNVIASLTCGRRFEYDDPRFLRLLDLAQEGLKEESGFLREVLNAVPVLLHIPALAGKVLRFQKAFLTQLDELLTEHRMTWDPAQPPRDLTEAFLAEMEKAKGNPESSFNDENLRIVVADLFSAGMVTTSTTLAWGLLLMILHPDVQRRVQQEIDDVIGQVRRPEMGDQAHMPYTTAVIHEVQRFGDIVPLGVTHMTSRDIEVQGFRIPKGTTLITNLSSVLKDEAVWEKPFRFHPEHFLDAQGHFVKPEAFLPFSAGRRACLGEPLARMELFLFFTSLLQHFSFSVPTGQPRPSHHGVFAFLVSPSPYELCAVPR
Chain of Nuclear receptor subfamily 1 group I member 2 (Homo sapiens) (O75469 whole entry, looked up): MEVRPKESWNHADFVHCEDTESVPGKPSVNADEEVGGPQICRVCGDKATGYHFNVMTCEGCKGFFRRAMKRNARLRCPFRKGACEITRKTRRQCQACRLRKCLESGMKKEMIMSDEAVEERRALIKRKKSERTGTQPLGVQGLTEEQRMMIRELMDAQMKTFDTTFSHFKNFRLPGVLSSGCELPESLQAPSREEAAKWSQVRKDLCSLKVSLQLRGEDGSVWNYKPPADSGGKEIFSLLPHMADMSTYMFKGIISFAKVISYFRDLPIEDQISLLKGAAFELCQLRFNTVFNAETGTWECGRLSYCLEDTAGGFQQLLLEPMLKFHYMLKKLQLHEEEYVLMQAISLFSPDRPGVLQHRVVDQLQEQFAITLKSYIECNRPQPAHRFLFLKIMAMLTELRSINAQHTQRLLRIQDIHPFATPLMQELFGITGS

`CC[C@H](c1ccc(O)cc1)[C@@H](CC)c1ccc(O)cc1`: the Potency result in [1], in [2], in [4], in assay [5], in [7] and in assay [8] was “inactive” throughout. Also, in [3], the Potency is 68.6 µM (active). In addition, the max activation in assay [6] was -4.59% (inactive).

For `CC/C(=C(\c1ccc(O)cc1)c1ccc(OCCN(C)C)cc1)c1ccccc1`, the Potency in [1] is 19.4 µM (active); in [2], 34.4 µM (active); in assay [3], 34.4 µM (active); in assay [5] it was 43.4 µM (active); in assay [9], 6.87 µM (active); in assay [8], 40 µM (active).

As for `Fc1ccc([C@@H]2CCNC[C@H]2COc2ccc3c(c2)OCO3)cc1`, the Potency in assay [1] is 29.8 µM (active). In addition, the Potency entry in assay [2] and in assay [4] was “inactive” in each case.

For the molecule `O=C1c2ccccc2Cc2ccccc21`, the Potency entry in [1], in assay [2], in assay [4] and in assay [8] was “inactive” throughout. Moreover, the Potency in assay [3] was 30.9 µM (active); in [9] it was 27.5 µM (active).

As to `C=C(C)C(=O)OCC(O)COc1ccc(C(C)(C)c2ccc(OCC(O)COC(=O)C(=C)C)cc2)cc1` (centres undefined), the Potency entry in [1], in [2] and in assay [4] was “inactive” throughout. The Potency in [3] was 54.5 µM (active); in assay [9], 27.3 µM (active); in assay [8], 39.9 µM (active).

For `CC(C)(C)c1ccc(C(=O)O)cc1`, the Potency result in [1], in assay [2], in assay [3], in assay [4], in [5] and in [8] was “inactive” throughout.

On to `O=c1[nH]sc2ccccc12`, for which the Potency was 27.3 µM (active) in assay [1], 19.3 µM (active) in assay [3] and 8.63 µM (active) in assay [9]. In addition, the Potency result in [2], in [4] and in assay [8] was “inactive” throughout.

In the case of `CCCCCCCC/C=C/CCCCCCCC1=NCCN1CCO`, the Potency was 68.6 µM (active) in assay [1]; 43.3 µM (active) in [2]; 54.5 µM (active) in [3]; 54.5 µM (active) in assay [5]; 5.03 µM (active) in assay [8].

As for `NNc1nc(-c2ccccc2)cs1`, the Potency entry in assay [1], in [2] and in [4] was “inactive” each time. Besides, the results for the Potency in [3] and in assay [9] were 62.9 µM (active) and 31.5 µM (active), respectively.

Consider `O=C1CCCCCN1SSN1CCCCCC1=O`, for which the Potency result in [1], in assay [2], in assay [4], in assay [5] and in [8] was “inactive” in each case. In addition, in assay [3], the Potency was 54.5 µM (active).

Take `CCC1=C[C@@H]2CN(C1)Cc1c([nH]c3ccccc13)[C@@](C(=O)OC)(c1cc3c(cc1OC)N(C)[C@H]1[C@@](O)(C(=O)OC)[C@H](OC(C)=O)[C@]4(CC)C=CCN5CC[C@]31[C@@H]54)C2`: the Potency was 13.3 µM (active) in assay [1], 0.668 µM (active) in [3], 13.3 µM (active) in assay [5] and 3.55 µM (active) in assay [6]. Moreover, the Potency entry in [2], in [4] and in assay [8] was “inactive” in each case.

For `c1ccc(CSCc2ccccc2)cc1`, the Potency entry in [1], in [2], in assay [4] and in assay [5] was “inactive” in each case. Moreover, in assay [9], the Potency is 27.2 µM (active).

On to `Clc1ccc(C(Cn2ccnc2)OCc2ccc(Sc3ccccc3)cc2)c(Cl)c1` (centres undefined), for which the Potency result in assay [1], in assay [2], in [4] and in [5] was “inactive” in each case. Besides, the Potency in assay [8] was 0.389 µM (active).

Turning to `CC(C)C(C)(C)C(C)(C)C(C)(C)S`, the Potency entry in assay [1], in [2] and in [4] was “inactive” throughout. The Potency in assay [9] was 27.3 µM (active); in assay [8], 39.9 µM (active).

With `CCOC(=O)/C=C(C)/C=C/C=C(C)/C=C/c1c(C)cc(OC)c(C)c1C`, the Potency entry in assay [1], in [2], in [4], in [5] and in [7] was “inactive” throughout. Besides, in [6], the max activation was -4.32% (inactive).

Consider `CCCCCCCCCCCCCCCC(=O)OC[C@H](O)[C@H]1OC(=O)C(O)=C1O`, for which the Potency entry in assay [1], in assay [2], in assay [4], in [5] and in assay [8] was “inactive” in each case.

Consider `CC(=O)S[C@@H]1CC2=CC(=O)CC[C@]2(C)[C@H]2CC[C@@]3(C)[C@@H](CC[C@@]34CCC(=O)O4)[C@H]12`, for which the Potency entry in assay [1], in assay [2] and in assay [4] was “inactive” in each case.

As to `C[C@H](CCC(=O)O)[C@H]1CC[C@H]2[C@@H]3CC[C@@H]4C[C@H](O)CC[C@]4(C)[C@H]3CC[C@]12C`, the Potency entry in assay [1] was “inactive”. For the same molecule, the Potency in assay [3] was 48.4 µM (active); in assay [4], 48.4 µM (active) and 61.1 µM (active); in assay [5], 60.9 µM (active); in [9], 54.5 µM (active); in assay [8], “inactive and 35.6 µM (active)”.

In the case of `O=C(NO)C1(NS(=O)(=O)c2ccc(Oc3ccc(F)cc3)cc2)CCOCC1`, the Potency entry in assay [1], in [2], in assay [4], in [5], in assay [9] and in assay [8] was “inactive” each time.

In the case of `Cc1cccc2c1cc1ccc3cccc4ccc2c1c34`, the Potency entry in assay [1], in [2], in assay [4], in [9] and in assay [8] was “inactive” each time.

In the case of `O=C(Oc1cccc2cccnc12)c1ccccc1`, the Potency was 3.35 µM (active) in assay [1] and 7.5 µM (active) in assay [3]. For the same molecule, the Potency result in [4], in [7] and in assay [8] was “inactive” throughout. The max activation in assay [6] is -3.5% (inactive).

With `CCCCCCC[N+](CC)(CC)CCCCc1ccc(Cl)cc1`, the Potency entry in [1], in assay [2], in assay [4], in assay [9] and in [7] was “inactive” in each case. Also, the max activation in assay [6] was -3.24% (inactive). Further, in assay [8], the Potency was 0.219 µM (active).

For `Cc1ccc(O)c(C(C)(C)C)c1`, the Potency entry in [1], in assay [4], in [5], in assay [9] and in [8] was “inactive” throughout. Further, the Potency in assay [2] was 61 µM (active).
